Values without a mark were called inactive. Calls of active or inactive are those of the source.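 How the source made its calls: active means blocks over 60% of fluorescent estradiol binding at 10 µM; inactive means the rest.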

Broadly, the inhibition is how much of the control response was suppressed.

This experiment addresses G-protein coupled estrogen receptor 1 (Homo sapiens) (UniProt Q99527). Nature of the experiment: GPR30 competitive binders vs fluorescent estrogen, primary screen, cell-based, Cos7 GPR30-GFP, flow cytometry, 10 µM (AID 1212). The following applies: fluorescent estrogen competition, at 10 µM; active compounds read high. For orientation: In flow cytometry, cells or beads pass a laser one at a time.
As for `COc1ccc(Oc2ccc3c(c2)c2c4n3CCNC4CCC2)cc1` (configuration not stated), the compound was called inactive. Take `O=C(O)c1ccc([N+](=O)[O-])c2c1NC(c1ccccc1)C1CC=CC21` (configuration not stated): the inhibition was 100% (active). On the same count and under the same terms, under `Cc1nn(-c2ccccc2)c2sc(C#N)c(N)c12` stands 58%. As to `CCCc1cc(=O)oc2c(C)c(OC3CCCCC3=O)ccc12` (configuration not stated), the outcome was inactive. The same measure, in the same setting: under `COc1cc(C2C3C(C)N(C)C(=O)N(C)C3N(C)C(=O)N2C)ccc1O` (configuration not stated) stands “inactive”. Same read-out and setting: under `CCCCCCc1cc2c3c(c(=O)oc2cc1OCC(=O)OC)CCC3` stands “inactive”; under `CCCc1c(C(=O)OCC)[nH]c2c1C(=O)CC(c1ccccc1)C2` (configuration not stated), “inactive”; under `O=C(O)COc1cc2oc(=O)c3c(c2cc1Cl)CCCC3`, “inactive”.

`COc1ccc(C2(CNCC(N)=O)CCCC2)cc1OC`: the compound was called inactive.

`CC1(C)Cc2[nH]c(=O)c(C(=O)O)cc2CO1`: the call was inactive. In the case of `COc1cc([C@@H]2Nc3ccc(S(=O)(=O)Nc4ccccc4F)cc3[C@@H]3C=CC[C@@H]32)cc(OC)c1OC`, the inhibition was 17%. For the compound `CC(=O)OC1CC2(C)C(=O)CCC2C2CCc3cc(O)ccc3C12` (configuration not stated), the compound was called inactive.

For the compound `CCOc1ccc(NS(=O)(=O)c2ccc3c(c2)[C@H]2C=CC[C@H]2[C@@H](c2ccc(C(=O)O)cc2)N3)cc1`, the inhibition is 100% (active). Take `CCCOc1cc2oc(=O)c3c(c2cc1CC)CCCC3`: the compound was called inactive.

For `COc1cc([N+](=O)[O-])cc2c1NC(c1ccccc1Cl)C1CC=CC21` (configuration not stated), the compound was classed as inactive.

Regarding `CC1CCN(Cc2c(O)ccc3c4c(c(=O)oc23)CCC4)CC1`, the result was inactive. For the compound `COc1cc([N+](=O)[O-])cc2c1NC(c1ccc(Cl)cc1)C1CC=CC21` (configuration not stated), the inhibition was 9%. For `CC1(C)Cc2[nH]c3ccccc3c2C(C)(C)N1`, the compound was called inactive. Same read-out and setting: under `COc1cccc(C2NCCc3cc(OC)c(OC)cc32)c1` (configuration not stated) stands “inactive”; under `O=C1CC(c2ccc3c(c2)OCO3)c2ccc3ccccc3c2N1` (configuration not stated), “inactive”; under `CC1(C)C=C(c2ccc(O)cc2)CC(C)(C)N1`, “inactive”. On to `COC(=O)c1ccc(OCc2c(C)noc2C)cc1`, for which the inhibition was 61% (active). Same read-out and setting: under `CCOc1cc2c(c([N+](=O)[O-])c1)NC(c1ccc(Br)cc1)C1CC=CC21` (configuration not stated) stands 23%; under `COc1ccc(NS(=O)(=O)c2ccc3c(c2)[C@H]2C=CC[C@H]2[C@@H](c2ccc(F)cc2)N3)cc1`, 56%. On to `O=c1oc2cc(O)c(Cl)cc2c2c1CCCC2`, for which the result was inactive. As to `CC(C)C1CC(CCNCc2ccc3c(c2)OCO3)(c2ccccc2)CCO1` (configuration not stated), the outcome was inactive. As for `CCc1cc2c3c(c(=O)oc2cc1OCC(=O)OC)CCCC3`, the outcome was inactive.

For the origin of these results see PubChem BioAssay AID1212 (NMMLSC, 2008).
